In ChEMBL document CHEMBL1961873, “Compounds: GSK PKIS; Assays: Nanosyn kinase panel” (2012):

How the values were obtained:
[1] = biological target: RAF proto-oncogene serine/threonine-protein kinase (Homo sapiens) (UniProt P04049); conditions: at 1 µM;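 also: values are the mean percent inhibition of CRAF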
[2] = biological target: T1, Interleukin-1 receptor-associated kinase 4 (Homo sapiens) (UniProt Q9NWZ3); conditions: at 0.1 µM
T1 sequence (whole entry): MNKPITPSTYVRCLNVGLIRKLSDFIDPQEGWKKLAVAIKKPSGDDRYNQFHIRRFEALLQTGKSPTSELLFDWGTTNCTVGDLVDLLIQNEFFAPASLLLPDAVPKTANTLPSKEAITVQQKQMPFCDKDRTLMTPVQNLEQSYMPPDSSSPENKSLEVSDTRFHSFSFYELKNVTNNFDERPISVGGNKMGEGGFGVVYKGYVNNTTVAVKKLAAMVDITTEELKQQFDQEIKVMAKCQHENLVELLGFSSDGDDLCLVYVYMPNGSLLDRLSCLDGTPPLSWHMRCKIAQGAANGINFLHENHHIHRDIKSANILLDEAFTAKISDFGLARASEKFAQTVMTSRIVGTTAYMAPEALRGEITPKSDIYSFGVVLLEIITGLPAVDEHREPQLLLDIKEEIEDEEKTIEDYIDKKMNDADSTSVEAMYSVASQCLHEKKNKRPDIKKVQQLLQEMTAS

[3] = biological target: T1, Interleukin-1 receptor-associated kinase 4 (Homo sapiens); conditions: at 1 µM
[4] = biological target: Leucine-rich repeat serine/threonine-protein kinase 2 (Homo sapiens) (UniProt Q5S007); conditions: at 0.1 µM
[5] = biological target: Leucine-rich repeat serine/threonine-protein kinase 2 (Homo sapiens) (UniProt Q5S007); conditions: at 1 µM
[6] = tested on: Leucine-rich repeat serine/threonine-protein kinase 2 (Homo sapiens), Q5S007 [G2019S]; conditions: at 0.1 µM
[7] = tested on: Leucine-rich repeat serine/threonine-protein kinase 2 (Homo sapiens), Q5S007 [G2019S]; conditions: at 1 µM

Chain of Leucine-rich repeat serine/threonine-protein kinase 2 (Homo sapiens), Q5S007 [G2019S] (Q5S007 whole entry G2019S): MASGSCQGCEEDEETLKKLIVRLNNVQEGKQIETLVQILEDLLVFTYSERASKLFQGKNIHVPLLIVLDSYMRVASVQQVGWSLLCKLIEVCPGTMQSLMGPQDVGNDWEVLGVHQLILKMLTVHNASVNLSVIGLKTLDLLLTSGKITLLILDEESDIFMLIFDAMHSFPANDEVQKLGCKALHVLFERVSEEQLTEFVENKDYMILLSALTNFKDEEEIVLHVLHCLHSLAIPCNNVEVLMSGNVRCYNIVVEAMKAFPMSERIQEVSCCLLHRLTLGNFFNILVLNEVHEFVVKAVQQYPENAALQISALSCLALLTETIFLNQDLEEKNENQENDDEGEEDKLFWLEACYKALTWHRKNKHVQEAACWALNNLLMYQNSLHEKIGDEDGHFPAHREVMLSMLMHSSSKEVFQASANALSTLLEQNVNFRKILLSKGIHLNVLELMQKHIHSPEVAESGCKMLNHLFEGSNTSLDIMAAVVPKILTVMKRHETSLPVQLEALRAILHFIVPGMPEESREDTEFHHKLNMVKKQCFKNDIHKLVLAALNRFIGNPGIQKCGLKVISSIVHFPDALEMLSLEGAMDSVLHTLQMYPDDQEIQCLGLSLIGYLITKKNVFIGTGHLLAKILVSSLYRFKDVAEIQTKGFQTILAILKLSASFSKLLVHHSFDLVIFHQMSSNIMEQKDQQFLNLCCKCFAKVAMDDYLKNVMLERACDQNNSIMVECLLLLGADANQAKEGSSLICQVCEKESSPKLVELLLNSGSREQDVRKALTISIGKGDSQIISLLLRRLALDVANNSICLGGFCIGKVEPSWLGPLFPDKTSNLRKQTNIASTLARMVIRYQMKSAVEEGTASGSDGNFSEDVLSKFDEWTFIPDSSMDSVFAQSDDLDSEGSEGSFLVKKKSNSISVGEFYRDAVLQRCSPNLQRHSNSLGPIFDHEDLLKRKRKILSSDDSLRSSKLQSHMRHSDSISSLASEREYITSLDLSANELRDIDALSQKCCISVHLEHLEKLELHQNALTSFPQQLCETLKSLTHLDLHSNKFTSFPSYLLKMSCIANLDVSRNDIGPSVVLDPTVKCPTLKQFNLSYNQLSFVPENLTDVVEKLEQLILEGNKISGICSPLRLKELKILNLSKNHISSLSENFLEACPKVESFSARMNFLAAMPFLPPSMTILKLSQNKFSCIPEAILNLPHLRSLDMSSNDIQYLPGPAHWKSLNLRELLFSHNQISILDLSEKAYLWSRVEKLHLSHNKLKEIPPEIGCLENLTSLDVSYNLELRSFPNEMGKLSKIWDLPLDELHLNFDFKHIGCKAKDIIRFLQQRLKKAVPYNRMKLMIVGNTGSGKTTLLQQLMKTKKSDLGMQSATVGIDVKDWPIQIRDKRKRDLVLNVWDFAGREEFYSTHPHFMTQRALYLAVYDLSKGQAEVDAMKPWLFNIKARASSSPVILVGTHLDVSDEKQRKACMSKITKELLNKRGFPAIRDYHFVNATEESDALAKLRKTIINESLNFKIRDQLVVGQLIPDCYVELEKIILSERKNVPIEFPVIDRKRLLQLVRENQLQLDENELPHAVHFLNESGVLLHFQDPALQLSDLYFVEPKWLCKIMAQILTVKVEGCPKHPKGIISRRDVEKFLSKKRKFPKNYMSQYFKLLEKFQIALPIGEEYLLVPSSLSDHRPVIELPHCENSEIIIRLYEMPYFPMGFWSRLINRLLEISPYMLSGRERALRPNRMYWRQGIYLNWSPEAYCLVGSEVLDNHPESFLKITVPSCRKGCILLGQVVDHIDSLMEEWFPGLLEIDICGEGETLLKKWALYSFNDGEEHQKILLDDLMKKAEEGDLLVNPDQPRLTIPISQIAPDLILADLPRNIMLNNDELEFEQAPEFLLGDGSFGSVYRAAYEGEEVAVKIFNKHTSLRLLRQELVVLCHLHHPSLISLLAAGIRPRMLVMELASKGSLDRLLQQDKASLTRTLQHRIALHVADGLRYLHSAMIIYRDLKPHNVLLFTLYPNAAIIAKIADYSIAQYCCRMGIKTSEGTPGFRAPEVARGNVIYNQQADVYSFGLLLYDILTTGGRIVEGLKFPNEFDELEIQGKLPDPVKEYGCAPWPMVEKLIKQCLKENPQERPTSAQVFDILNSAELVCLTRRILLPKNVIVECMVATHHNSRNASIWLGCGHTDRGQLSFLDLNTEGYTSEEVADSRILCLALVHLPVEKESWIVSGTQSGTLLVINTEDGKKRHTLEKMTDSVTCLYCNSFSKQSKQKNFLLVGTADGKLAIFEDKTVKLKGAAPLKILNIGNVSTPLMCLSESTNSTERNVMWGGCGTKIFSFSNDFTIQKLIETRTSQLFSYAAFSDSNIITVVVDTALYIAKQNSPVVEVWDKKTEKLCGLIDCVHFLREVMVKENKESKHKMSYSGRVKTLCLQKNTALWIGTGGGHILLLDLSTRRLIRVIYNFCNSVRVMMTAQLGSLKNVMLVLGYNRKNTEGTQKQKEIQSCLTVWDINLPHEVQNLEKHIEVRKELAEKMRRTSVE
Chain of Leucine-rich repeat serine/threonine-protein kinase 2 (Homo sapiens) (Q5S007 whole entry): as the sequence (Q5S007 whole entry G2019S) above, with S2019G counted along it
Chain of RAF proto-oncogene serine/threonine-protein kinase (Homo sapiens) (P04049 whole entry): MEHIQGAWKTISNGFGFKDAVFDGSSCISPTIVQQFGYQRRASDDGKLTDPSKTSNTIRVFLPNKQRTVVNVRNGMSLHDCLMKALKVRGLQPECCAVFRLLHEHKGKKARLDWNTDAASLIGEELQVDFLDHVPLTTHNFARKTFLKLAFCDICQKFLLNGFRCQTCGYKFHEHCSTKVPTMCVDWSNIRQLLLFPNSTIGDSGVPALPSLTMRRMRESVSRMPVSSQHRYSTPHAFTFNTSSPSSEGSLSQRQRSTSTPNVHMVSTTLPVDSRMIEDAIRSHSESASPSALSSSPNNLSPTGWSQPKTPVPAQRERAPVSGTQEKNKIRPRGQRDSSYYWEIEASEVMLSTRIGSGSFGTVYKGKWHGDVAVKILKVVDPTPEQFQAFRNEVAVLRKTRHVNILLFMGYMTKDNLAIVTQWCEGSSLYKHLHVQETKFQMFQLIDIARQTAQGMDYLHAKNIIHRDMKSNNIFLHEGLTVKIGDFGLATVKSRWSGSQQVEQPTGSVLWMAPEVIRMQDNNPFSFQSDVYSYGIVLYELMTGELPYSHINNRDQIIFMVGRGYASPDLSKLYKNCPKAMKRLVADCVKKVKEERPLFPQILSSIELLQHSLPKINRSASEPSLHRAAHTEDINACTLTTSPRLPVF

SMILES	inhibition [1] [%]	inhibition [2] [%]	inhibition [3] [%]	inhibition [4] [%]	inhibition [5] [%]	inhibition [6] [%]	inhibition [7] [%]
O=C1NC(=O)C(c2cccc(Cl)c2)=C1Nc1ccc(O)c(Cl)c1	3.11	2.97	0.96	4.5	18.4	4.28	30
CCn1c(-c2nonc2N)nc2c(C#CC(C)(C)O)nc(CN3CCCC3)cc21	-7.96	3.31	-0.93	-0.1	1.92	0.81	3.54
CCCN1CCC=C(c2ccc(Nc3nc(Nc4ccccc4C(N)=O)c4cc[nH]c4n3)c(C)c2)C1	3.95	2.14	5.18	77.6	87.8	63.6	63.6
CCn1c(-c2nonc2N)nc2c(N3CCCC3)nccc21	-1.43	1.9	-0.28	-2.19	2.91	0.77	1.57
Fc1cccc(COc2ccc(Nc3ncnc4sc(-c5cccs5)cc34)cc2Cl)c1	-2.15	0.39	1.34	1.83	4.84	3.4	6.24
CCn1c(-c2nonc2N)nc2ccncc21	14	2.09	0.65	1.49	2.85	1.49	6.2
CC(C)=Cc1cccc2c1/C(=N/Nc1ccc(S(N)(=O)=O)cc1)C(=O)N2	-1.14	-0.76	0.79	14.9	65.4	17.7	60.9
COc1cc2c(cc1Nc1nc(N3CCc4ccccc43)c3cc[nH]c3n1)N(C(=O)CN(C)C)CC2	-4.34	-0.95	0.98	17.6	19.3	18.2	57.1
O=C1NC(=O)C(N2CCc3ccccc32)=C1c1ccc(Cl)cc1	0.17	3.05	1.81	3.88	8.75	4.99	10.7
NS(=O)(=O)c1cccc(-c2ccc3c(NC(=O)C4CC4)n[nH]c3c2)c1	-2.5	1.83	-0.64	-2.61	1.25	1.47	1.75
COc1ccccc1Nc1ncc(-c2ccccc2)o1	1.9	2.31	2.99	4.53	8.57	6.36	11.3
CCn1c(-c2nonc2N)nc2cncc(C(=O)N3CCNCC3)c21	-2.31	2.74	3.54	1.69	0.35	3.72	7.17
CC1=C(C(=O)Nc2ccc3[nH]ncc3c2)C(c2ccc3ccccc3c2)CC(=O)N1 (stereo unspecified)	1.65	3.06	0.83	4.73	10.1	6.31	25
COc1ccc2cc(-c3c(-c4ccncc4)nc(-c4ccc([S+](C)[O-])cc4)n3C)ccc2c1 (stereo unspecified)	9.73	3.57	1.12	2.6	4.23	3.37	5.02
COc1ccc(-c2ccncc2)cc1C(N)=O	-2.86	1.8	2.34	2.67	5.73	4.45	9.13
Cc1ccc(NC(=O)c2ccnc(N3CCCC3)c2)cc1-c1ccc(C(=O)NCC2CC2)cc1	-6.49	-0.18	2.34	1.63	6.13	4.42	7.81
O=C1Nc2ccc(C(=O)c3ccco3)cc2C1=Cc1cc(Cl)c(O)c(Cl)c1	48.6	3.84	5.2	22.8	24	61.1	63.9

SMILES	inhibition [1] [%]	inhibition [2] [%]	inhibition [3] [%]	inhibition [4] [%]	inhibition [5] [%]	inhibition [6] [%]	inhibition [7] [%]
CC(=O)Nc1cccc(C#Cc2cncnc2Nc2ccc(OCc3cccc(F)c3)c(Cl)c2)n1	-2.95	-0.61	-0.89	3.07	4.78	2.03	5
Fc1cccc(COc2ccc(Nc3ncnc4cc(-c5ccc[nH]5)sc34)cc2Cl)c1	1.43	7.16	1.69	-4.42	-3.46	-1.54	0.39
CCn1c(-c2nonc2N)nc2cncc(C(=O)N3CC[C@H](N)C3)c21	3.85	2.88	2.25	4.57	14.5	7.16	29.5
CN1CCC(C(=O)Nc2n[nH]c3nnc(-c4ccccc4)cc23)CC1	8.96	1.96	2.54	1.09	3.72	3.14	6.96
CCN1CCC(CC(=O)Nc2n[nH]c3nc(-c4cccs4)c(Br)cc23)CC1	1.23	-3.96	-0.76	-0.41	2.42	0.89	2.44
COc1ccc(-c2nn3ncccc3c2-c2ccnc(Nc3ccc(Cl)c(C(F)(F)F)c3)n2)cc1	-8.01	2.17	0.42	0.37	1.12	2.99	3.98
NC(=O)c1cccc(Nc2nccc(Nc3cccc4[nH]ncc34)n2)c1	-3.49	-3.26	3.19	0.85	8.7	4.42	30.9
CS(=O)(=O)Nc1ccc(N/C=C2\C(=O)Nc3ccccc32)cc1	-2.68	-0.49	-0.15	1.31	18.1	5.01	31.3
COc1cc(C=NNc2ncnc3c2cnn3-c2ccccc2)ccc1O	-6.14	-2.02	3.98	7.59	22.3	7.59	40.8
[O-][S+]1CCN(Cc2ccc(-c3ccc4ncnc(Nc5ccc(OCc6ccccc6)c(F)c5)c4c3)o2)CC1	-3.42	3.06	1.06	2.89	2.77	2.32	8.38
NCc1ccc(-c2nc(-c3ccc(Cl)c(O)c3)c(-c3ccncc3)[nH]2)cc1	76.6	3	0.37	1.04	1.56	1.02	4.61
CCn1c(-c2nonc2N)nc2c(C#CC(C)(C)O)nc(OC[C@@H](N)c3ccccc3)cc21	3.8	-2.13	0.37	2.04	8.46	2.34	19.7
NC(=O)c1ccc(-c2nc(-c3ccccn3)c(-c3ccc4c(c3)OCO4)[nH]2)cc1	15.6	2.26	1.06	2.49	5.02	2.85	3.41
COc1cc(C)c(NC(=O)CN(C)C)cc1Nc1nc(Nc2cccc(F)c2C(N)=O)c2cc[nH]c2n1	-0.14	-2.25	2	91.2	90.2	83.5	88.7
Nc1ncnc2occ(-c3ccc(NC(=O)Nc4cc(C(F)(F)F)cc(C(F)(F)F)c4)cc3)c12	3.32	-4.93	1.16	9.63	16.7	4.56	26.1
Nc1ncnc2occ(-c3ccc(NC(=O)Nc4cccc(C(F)(F)F)c4)cc3)c12	-2.58	2.03	2.34	17.1	57.9	13.1	42.8
